# Measurements reported in PubChem BioAssay AID1117361 (Southern Research Institute, 2015).
# About 900 (25%) of roughly 3,600 compounds were called active. These entries were drawn from the full list. Entries with a potency or affinity are not part of this list. Unmarked numbers belong to inactive results. No rule for the calls is given here.
# Molecular target: Protein Tat (Human immunodeficiency virus type 1 group M subtype B (isolate HXB2)) (UniProt P04608)
# Experiment: HIV-1 Tat–TAR interaction blockers – biochemical, fluorescence polarization, FAM-labeled TAR RNA, counter-screen for Vif-APOBEC3G degradation inhibitor project, dose response (AID 1117361)
# Details: Tat-TAR RNA binding; series mostly up to 100 µM; inhibition: at the top concentration
Structure (SMILES),inhibition,outcome
O=C(Cn1nnc(-c2ccccc2-n2cnnn2)n1)c1ccccc1,4.73%,
C=CCOc1ccc(/C=C2\SC(=S)N(CCC(=O)O)C2=O)cc1,3.99% [at 50 µM],
O=C(CN1C(=O)/C(=C\c2cccs2)SC1=S)Nc1cccc(C(=O)O)c1,21.4%,
CC(=O)O/N=C/c1c(N2CCOCC2)n(C)c2ccccc12,6.82%,
CCS(=O)(=O)Nc1ccc(C(=O)CC2(O)C(=O)Nc3ccccc32)cc1 (centres undefined),6.08%,
CCOC(=O)C1CCCN(C(=O)c2ccc(CS(=O)(=O)c3ccc(Br)cc3)o2)C1 (centres undefined),10.8%,
COc1ccc(S(=O)(=O)Cc2ccc(C(=O)NC(C)C)o2)cc1,14.9%,
CCOC(=O)CSc1nnc(CNC(=O)c2cccs2)n1CCc1ccccc1,4.09%,
Cc1ccc(SCC2=NNC(=O)C2)cc1,13.6%,
COc1ccccc1N(CC(O)CN1C(=O)NC(C)(C)C1=O)S(=O)(=O)c1ccc(C)cc1 (centres undefined),2.7%,
Cc1nn(Cc2ccccc2)c(C)c1/C=N/NC(=O)c1ccccc1O,4.12%,
CN(C)/C=N/NC(=O)c1ccccc1Cl,,inactive
Cc1nc2ccc(S(=O)(=O)N(C)CC(=O)N3CCc4ccccc43)cc2s1,4.09%,
COC(=O)[C@@]1(Cc2ccc(OC)cc2)[C@H]2c3cc(C(=O)N(C)C)n(C[C@H](O)CO)c3C[C@H]2CN1C(=O)c1ccccc1,2.47%,
CCOC(=O)c1sc2ncnc(N3CCN(C(=O)OCC)CC3)c2c1C,,inactive
COc1ccc(-c2nc(CS(=O)CC(=O)NCc3ccco3)c(C)o2)cc1 (centres undefined),14.2%,
CCCCC(O)(CCCC)C(=O)N/N=C(\C)c1ccc(Cl)cc1,14%,
Cc1ccc2nc(SCC(=O)N(CC(C)C)c3c(N)n(CC(C)C)c(=O)[nH]c3=O)[nH]c2c1,16.9%,
COc1ccc(NC(=O)C2CCCN(S(=O)(=O)c3cccnc3)C2)cc1 (centres undefined),,inactive
O=c1[nH]c2ccccc2c(O)c1-[n+]1ccccc1,4.12%,
CCC(C)[C@H](NC(=O)Nc1ccccc1F)C(=O)OC (some centres undefined),4.12%,
COC(=O)C(NC(=O)C(NC(=O)c1ccccc1)C(C)C)C(C)C (centres undefined),8.78%,

Structure (SMILES),inhibition,outcome
CCOC(=O)c1ccccc1NC(=O)CSc1nccn1C,4.77%,
O=[N+]([O-])c1ccc(N2CCN(c3ccc(Cl)nn3)CC2)c(Cl)c1,2.73%,
CCc1ccc(C(=O)Nc2cccnc2Oc2ccc(Cl)cc2)cc1,,inactive
CC1=CC(C)(C)Nc2ccc(OC(=O)c3cccnc3)cc21,11.5%,
Cc1cc(C)cc(OCC(=O)NNC(=O)CN2C(=O)c3ccccc3C2=O)c1,,inactive
O=C(Nc1ccccc1[N+](=O)[O-])C1C(c2ccccc2)=C1c1ccccc1,0.68%,
Cc1ccc(C(=O)NNS(=O)(=O)c2ccccc2[N+](=O)[O-])cc1,9.07%,
O=C(NN=C1CCCCCC1)c1cccnc1,,inactive
O=C(COc1cccc2cccnc12)N1CCc2ccccc2C1,8.87%,
Cc1cc(C)n(CC(=O)NNC(=O)c2ccc(NC(=O)CC#N)cc2)n1,,inactive
CN(CCOCCOc1ccc2ccccc2c1)Cc1ccccc1,,inactive
Cc1c(C(=O)Nc2ccncc2)oc2c1C(=O)CC(C)(C)C2,9.46%,
CC(C(=O)Nc1ccc(F)c(F)c1F)N1CCCCCC1 (centres undefined),6.82%,
CCOC(=O)/C(C#N)=C/c1c(OCC)n(CC)c2ccccc12,,inactive
COC1=CC(=O)c2c(ccc3ncnc(N)c23)C1=O,,inactive
CCOC(=O)c1cc(-c2ccccc2)n(CC(=O)O)c1C,1.35%,
CC(C)n1c(CCC(=O)O)ccc1-c1ccccc1,18.2%,
Cc1c(CN2CCC(CO)(Cc3cccc(C(F)(F)F)c3)CC2)c2ccccc2n1C,3.3%,
CCOc1ccc(-n2cnnn2)cc1S(=O)(=O)NCCc1ccc(OC)c(OC)c1,,inactive
O=C(CSc1nccc(=O)[nH]1)Nc1ccc2c(c1)OCCO2,,inactive
Cc1nc(NC(=O)CN2CCOCC2)sc1-c1ccccc1,0.68%,
C=CCn1c(N2CCCCCC2)nc2c1c(=O)[nH]c(=O)n2C,10.4% [at 50 µM],

Structure (SMILES),inhibition,outcome
Cc1ccc2[nH]c(=O)c(C3C(C#N)=C(N)Oc4c3ccc3cccnc43)cc2c1 (centres undefined),3.01%,
CC(=O)OC(C)C1C2=C(C(=O)CC1(C)O)C(=O)c1c(ccc(-c3ccc4c(c3O)C(=O)C3=C(C4=O)C(C(C)OC(C)=O)C(C)(O)CC3=O)c1O)C2=O (centres undefined),,inactive
CCNC(=O)C1CC(=O)N(Cc2ccc(F)cc2)C(=Nc2ccc(OC)cc2)S1 (centres undefined),,inactive
N#C/C(C(=O)N1CCOCC1)=C1/SC(Cc2ccccc2)C(=O)N1c1ccccc1 (centres undefined),6.08%,
CCc1ccc(N/C(SCc2cccc(F)c2)=C(/C#N)C(=O)NCc2ccco2)cc1,8.19%,
Cc1ccc2nsnc2c1S(=O)(=O)N(Cc1ccco1)Cc1cc2cccc(C)c2[nH]c1=O,1.36%,
CCN(Cc1ccccc1)Cc1nnnn1Cc1ccccc1,,inactive
Cc1ccc2[nH]c(=O)c(CN(Cc3cccs3)Cc3nnnn3Cc3ccccc3)cc2c1,20.5%,
CCOc1ccc2[nH]c(=O)c(CN(Cc3nnnn3Cc3ccco3)C3CCCCC3)cc2c1,,inactive
Cc1ccc(-n2ncc(C#N)c2/N=C/N2CCCCCC2)cc1,4.05%,
O=C1OCCC1Sc1nc2ccccc2n1Cc1ccccc1 (centres undefined),,inactive
Cn1c(=O)oc2cc(S(=O)(=O)Nc3cccc(C(=O)O)c3)ccc21,8.19%,
CCOC(=O)c1ccc(NS(=O)(=O)c2ccc3oc(=O)[nH]c3c2)cc1,,inactive
COC(=O)c1sc(NC(=O)c2ccc(Cn3cc(Cl)cn3)o2)c(C#N)c1C,25%,
CCOc1ccc(/C=C2\SC(=S)N(CCC(=O)O)C2=O)cc1,0.82%,
Cc1ccc(OCCSc2nnc(-c3ccncc3)n2C)cc1,2.73%,
CC(Oc1cccc2cccnc12)C(=O)N/N=C/c1ccc2c(c1)OCO2 (centres undefined),4.12%,
COc1cc(NC(=O)c2noc3c2CCC3)c(OC)cc1Cl,2.34%,
O=C(c1cccs1)N1CCN(C/C=C/c2ccccc2)CC1,2.03%,
c1ccc2c(c1)NCC1CCCN21 (centres undefined),,inactive
COc1ccccc1NC(=O)c1oc2ccc(C)cc2c1C,,inactive
Cc1nnc(-c2cnn(-c3ccccc3)c2N)n1Cc1cccc(C(F)(F)F)c1,4.05%,

Structure (SMILES),inhibition,outcome
O=C(Nc1ccccc1C(=O)NCC1CCCO1)c1ccccc1 (centres undefined),,inactive
CCNC(=S)Nc1cccc(S(=O)(=O)NC2=NCCC2)c1,,inactive
CC(C)Oc1ccc(-c2cc(C(=O)NCCN3CCOCC3)c3ccccc3n2)cc1,,inactive
CCOC(=O)N1CCC(NC(=O)c2cc3c(C)nc4ccccc4c3o2)CC1,21.6%,
O=C(NCC1CCCO1)c1cc2ccccc2oc1=O (centres undefined),,inactive
O=[N+]([O-])c1ccc(Cl)c(S(=O)(=O)Nc2cccc(S(=O)(=O)NC3=NCCC3)c2)c1,,inactive
CCOC(=O)N1CCC(NC(=O)c2cc(C(=O)NCc3cccc(Cl)c3)ccc2CO)CC1,1.36%,
Cc1ccc2cccc(S(=O)(=O)N3CCN(c4ccccc4F)CC3)c2n1,,inactive
S=C(N/N=C/c1cccs1)NC1CC2CCC1C2 (centres undefined),,inactive
CC1=C(C(=O)OC(C)C)C(c2ccc(Br)s2)NC(=O)N1C (centres undefined),,inactive
COC(=O)Nc1ccc(C)c2nsnc12,,inactive
COc1ccccc1Cn1c(-c2ccccc2OC)nc2ccccc21,6.14%,
CCOc1ccc2nc(SCC(=O)c3cccs3)sc2c1,,inactive
CCOC(=O)C1CCN(S(=O)(=O)c2cccc(-c3cn4cccnc4n3)c2)CC1,8.11%,
O=C(Nc1cnn(Cc2ccc(Cl)c(Cl)c2)c1)c1nc2ncccn2n1,,inactive
CC(Sc1nnc(C2CC2)n1C)C(=O)Nc1ccc(N2CCOCC2)cc1 (centres undefined),5.68%,
CCN(CC)S(=O)(=O)c1ccc(/C=C/C(=O)Nc2ccc(N3CCOCC3)cc2)cc1,5.77%,
O=C1CC(N2CCOCC2)C(=O)N1c1ccc(Cl)cc1 (centres undefined),,inactive
Cn1c(-c2ccccc2)cnc1SCC(N)=O,2.03%,
COc1nc(N(c2ccccc2)c2ccccc2)nc(-n2ccnc2)n1,25.7%,
C(=N\n1cnnc1)/c1ccc2ncccc2c1,,inactive
CC(C)OC(=O)CSc1nnc(-c2ccccn2)n1-c1ccccc1,6.76%,

Structure (SMILES),inhibition,outcome
C/C(CC1CC2=C(CC1(C)C)C(C)(C)CCC2)=N\NC(N)=S (centres undefined),,inactive
Cc1nc(NC(=O)COC(=O)CCS(=O)(=O)c2ccccc2Cl)c(Cl)cc1Cl,11.5%,
Cc1ccc(NC(=S)NNc2ncc(C(F)(F)F)cc2Cl)cc1,,inactive
O=c1c2cnn(-c3ccccc3Cl)c2ncn1Cc1cccnc1,8.78%,
CC1=CC(C)C2C(=O)N(CCCN(C)C)C(=O)C2C1 (centres undefined),2.03%,
COc1ccc(Nc2nc(N)nc(CSC(=S)N3CCN(c4ccccc4)CC3)n2)cc1,15.7%,
Cc1nc(C)c(C(=O)OCC(=O)Nc2ccc(C)c(C)c2)s1,,inactive
O=C(N/N=C/C1CC=CCC1)c1ccccc1O (centres undefined),,inactive
O=C(Cn1ncc2c(=O)oc3ccccc3c21)N1CCCc2ccccc21,,inactive
CCc1cccc(CC)c1-n1c(SCC(=O)N2CCCc3ccccc32)nc(O)cc1=O,,inactive
Cc1onc(-c2ccccc2)c1C(=O)N1CCCc2ccccc21,,inactive
O=C(Cn1cc2c(n1)CCCC2)N1CCCc2ccccc21,6.76%,
Cc1nnc(SCC(=O)NCc2cccs2)[nH]c1=O,4.05%,
COc1ccc(C(CNCC(=O)Nc2ccccc2F)N(C)C)cc1 (centres undefined),,inactive
O=[N+]([O-])/C(C(Cl)=C(Cl)Cl)=C(/NC1CC1)Sc1ccccc1,0.82%,
O=C1CCCN1c1ccc(S(=O)(=O)N2CCC(c3ccccc3)CC2)cc1,0.68%,
N#C/C(=C/c1cc(Br)cs1)C(=O)NCC1CCCO1 (centres undefined),2.03%,
Cc1ccc(Cl)cc1N1CCN(C(=O)Cc2cn(C)c3ccccc23)CC1,4.05%,
O=C(COc1ccc(Cl)cc1)N1CCN(S(=O)(=O)c2ccc(Cl)cc2)CC1,11.5%,
CC(C)Cn1nc(NC(=O)C(C)(C)C)c2cc3ccccc3nc21,22.3%,
Cc1ccc(C(=O)NNS(=O)(=O)c2ccc(F)cc2)cc1,1.67%,
